Screening data as filed in PubChem.
Most compounds without a hit are left out; they make up all but 19% or so of the library.
DT40 TDP1 CPT – qHTS for Inhibitors of human tyrosyl-DNA phosphodiesterase 1 (TDP1): qHTS in cells in presence of CPT; chicken DT40 Tdp1-/-;hTDP1 cells + 20 nM CPT, ATP luminescence, 48 h; Potency, µM (titrated, usually from 46.2 µM), actives largely listed as inhibitors; 12% of 420,000 active; AID 686979, 2013; further: nearly all actives have a fitted effect of over 55% in size
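Chicken DT40 Tdp1-/- cells complemented with human TDP1, 400 cells/well, exposed to compounds plus 20 nM camptothecin for at least 48 h at 37 C; viability read as ATP content by CellTiter-Glo luminescence.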
ASM inhibitor – Inhibitors of Secretory Acid Sphingomyelinase (S-ASM): qHTS. Sphingomyelin phosphodiesterase (Homo sapiens), P17405. placental ASM, HMU-PC fluorogenic substrate, 60 min. Potency, µM (doses to about 57.5 µM), hits mostly inhibitors. 0.006% of 340,000 active. AID 504937, 2011
Target sequence (P17405 47-631 limits assumed): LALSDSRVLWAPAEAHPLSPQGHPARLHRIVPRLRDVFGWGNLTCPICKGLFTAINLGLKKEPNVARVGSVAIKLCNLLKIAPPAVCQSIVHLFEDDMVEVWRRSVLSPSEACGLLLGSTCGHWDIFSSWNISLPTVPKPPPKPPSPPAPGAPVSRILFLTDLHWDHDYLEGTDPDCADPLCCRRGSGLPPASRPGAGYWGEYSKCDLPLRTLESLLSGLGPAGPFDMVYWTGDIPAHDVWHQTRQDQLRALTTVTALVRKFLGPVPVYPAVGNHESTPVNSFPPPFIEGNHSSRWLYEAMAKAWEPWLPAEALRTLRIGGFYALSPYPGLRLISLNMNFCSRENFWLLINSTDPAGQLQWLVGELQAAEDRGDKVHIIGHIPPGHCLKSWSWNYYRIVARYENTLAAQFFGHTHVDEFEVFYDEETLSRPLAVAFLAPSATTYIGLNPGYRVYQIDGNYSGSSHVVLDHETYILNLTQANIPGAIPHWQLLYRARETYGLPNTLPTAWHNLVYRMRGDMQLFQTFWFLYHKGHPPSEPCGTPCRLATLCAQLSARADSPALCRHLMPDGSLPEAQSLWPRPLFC
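Human placenta-derived ASM preincubated with compound 10 min at room temperature, then reacted with 9 uM (final) fluorogenic HMU-PC substrate for 60 min at 37 C. Stop solution raises pH to 10; fluorescence read at Ex 386/Em 447 nm.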
TGFb inhibitor – qHTS for Inhibitors of TGF-b; HepG2 CAGA-GFP TGF-b/SMAD3 reporter, GFP fluorescence, 18 h; TGF-beta stimulated, 500 pg/mL final; 1.2% of 410,000 active; Potency, µM (doses to about 46.1 µM), most hits filed as inhibitors; further: nearly all actives have a fitted effect of over 65% in size
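Per well, imaged GFP fluorescence of HEPG2 CAGA-GFP cells gives the signal; cells get compound, then TGF-beta (500 pg/mL final), 18 h at 37 degrees C; %Activity versus -TGF-beta and +DMSO controls.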
IL-1B inflam inh – qHTS for Inhibitors of Inflammasome Signaling: IL-1-beta AlphaLISA Primary Screen; activity change, % at 57.5 µM; 4.7% of 360,000 active; THP-1 LPS/ATP IL-1B secretion, AlphaLISA, 16 h; active compounds read low; AID 743279, 2014; in the data active means activity change below about -50%; inconclusive means mostly about -30% to -49%
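THP-1 cells pretreated 1 hr with compounds (up to 57.5 uM final), then stimulated with LPS (250 ng/mL final) plus ATP (1.25 mM final); secreted IL-1B measured by AlphaLISA after 16 hr, decreased signal indicating inhibition.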
TDP1 cell noCPT – qHTS for Inhibitors of human tyrosyl-DNA phosphodiesterase 1 (TDP1): qHTS in cells in absence of CPT | Potency, µM (doses to about 46.2 µM), hits mostly inhibitors | 15% of 420,000 active | DT40 Tdp1-/- hTDP1 cells, no CPT, ATP luminescence, 48 h; further: nearly all actives have a fitted effect of over 55% in size
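Chicken DT40 Tdp1-/- cells complemented with human TDP1, screened without camptothecin (DMSO vehicle only), 400 cells/well. Compounds pin-transferred, cells incubated at 37 °C for at least 48 hr. Growth read as ATP-dependent luminescence (CellTiter-Glo, 30 min at RT).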
HepG2 viability – qHTS for Inhibitors of TGF-b: Cytotox Counterscreen; HepG2 CAGA-GFP viability, ATP luminescence, 18 h; Potency, µM (highest dose often 46.1 µM), actives largely listed as cytotoxic; 0.76% of 410,000 active
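CellTiter-Glo luminescence gave cytotoxicity after 18 hours at 37 degrees C. The cells were HepG2 CAGA-GFP in 1% FBS DMEM, stimulated with 500 pg/mL TGF-beta after compound addition. %Activity was normalised to no-cell wells (complete cell-killing) and DMSO (no toxicity), and curves were fitted and classified.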
Numbers stand for hits; i = inactive; ? = inconclusive; nt = no result given; [ ] = dose if it differs, or a comment. Unless noted, the call rests on the fitted dose curve; in most records, active means well fitted curve in the direction sought with a large enough effect; inconclusive means small, poorly fitted or top-dose-only effect, or another doubt; inactive means no such curve, though single readings can be large; an effect the other way counts as inactive or inconclusive.

SMILES	DT40 TDP1 CPT	ASM inhibitor	TGFb inhibitor	IL-1B inflam inh	TDP1 cell noCPT	HepG2 viability
COc1ccc(CNC(=O)CSc2ncc3c(n2)-c2cc(Cl)ccc2N(C)S3(=O)=O)cc1	?	nt	i	nt	i	i
O=C(CCc1nc2ccccc2c(=O)[nH]1)Nc1ccc(F)c([N+](=O)[O-])c1	?	i	i	i	?	i
CCc1ccc(NC(=O)Nc2cn(C)c(=O)c3ccccc23)cc1	21µM	nt	i	nt	21µM	i
CC(Sc1nnc(Cc2ccccc2)o1)C(=O)NC1(C#N)CCCCC1 (stereo unspecified)	i	i	i	i	i	i
CC(=O)Nc1ccc(C2=CC(=O)C[C@H](c3ccc(Cl)cc3)C2)cc1	18µM	i	i	?	16µM	i
Cc1ccc(-c2c(C(=O)N3CCN(c4cccc(C)c4)C(C)C3)oc(=O)c3ccccc23)cc1 (stereo unspecified)	14.6µM	nt	?	nt	?	i
COc1ccc(C(=O)N(C)c2ccccc2C(=O)NCCc2ccccc2)cc1	4.11µM	i	i	i	2.91µM	i
COc1ccc(C(=O)N/N=C/c2ccc(OC(=O)c3ccccc3)cc2)cc1	i	i	i	i	i	i
Cc1ccc(C(=O)Nc2cccc(C(F)(F)F)c2)cc1NC(=O)c1ccno1	?	i	i	?	12µM	i
CC(=O)C1=C(O)C(=O)N(c2cc(C(C)(C)C)on2)C1c1ccc(Br)cc1 (stereo unspecified)	?	i	i	i	?	i
CCc1nc2ccc(C(=O)Nc3cccc(NS(C)(=O)=O)c3)cn2c1N(CCC(C)C)CCN(C)C	16µM	nt	i	?	18µM	i
Cc1noc(C)c1CC(=O)N1CCOc2c(cc(-c3nc4ccccc4s3)cc2OC2CCOC2)C1 (stereo unspecified)	i[9.04 µM]	nt	nt	nt	i	nt
CN1C=Nc2c(ncn2C2CCC(CO)O2)C1O (stereo unspecified)	i	nt	nt	i	i	nt
O=C(Nc1ccccc1Cl)c1ccc(-n2cccn2)c([N+](=O)[O-])c1	i	i	i	-83	i	i
Cc1ccc(Cn2c(CNS(=O)(=O)c3ccc(F)c(Cl)c3)nc3cccnc32)cc1	i	nt	i	nt	i	i
COc1ccc(-c2nc(CS(=O)CC(=O)NC(C)CCc3ccccc3)c(C)o2)cc1OC (stereo unspecified)	?	i	?	i	?	i
CCCc1ccc2oc(C(=O)N3CCN(CC(=O)NC(C)C)CC3)c(C)c2c1	?	i	i	i	?	i
CCn1c(=O)c2cc(C(=O)Nc3cc(C)on3)sc2c2ccccc21	i	i	i	?	?	i
CN(C(=O)c1ccc2c(Cl)c3c(nc2c1)CCC3)c1ccccc1	?	i	i	i	?	i
Cc1nc(N2CCCCC2)c2c(C)c(C(=O)Nc3ccccc3C(F)(F)F)sc2n1	2.1µM	i	i	i	2.9µM	i
CCOc1ccc(CCNC(=O)COC(=O)C2CC2)cc1OCC	i	i	i	i	i	i
Cc1ccc(Cc2c(-c3cccc(Br)c3)nc3ccc(Cl)cn23)cc1	?	nt	i	i	18µM	i
CC(OC(=O)c1cc[n+]([O-])cc1)C(=O)NCc1ccccc1 (stereo unspecified)	i	i	i	i	i	i
COc1cccc(C2CC(=O)Nc3c2c(=O)[nH]c2ncnn32)c1OC (stereo unspecified)	nt	nt	i	nt	nt	i
CC(C)c1ccc(NC(=O)CNS(=O)(=O)c2ccc(F)cc2)cc1	16µM	i	i	i	12µM	i
SMILES	DT40 TDP1 CPT	ASM inhibitor	TGFb inhibitor	IL-1B inflam inh	TDP1 cell noCPT	HepG2 viability
CN1C(=O)/C(=C/c2cc(N=Nc3ccccc3)ccc2O)SC1=S	?	i	?	i	23µM	i
Cc1ccc(C(=O)Cc2nc3ccccc3[nH]2)cc1	?	i	i	-101.0	i	i
CCOC(=O)c1cnc(SCC(=O)Nc2ccc(N3CCOCC3)c(Cl)c2)nc1N	?	i	i	i	13µM	i
CCC12CC1(C(=O)OC)C(=O)N1CCc3c([nH]c4ccccc34)C12 (stereo unspecified)	i	nt	i	-59	i	i
CCC(=O)c1ccc(OCC(=O)OCC(=O)c2cc(C)n(CC3CCCO3)c2C)cc1 (stereo unspecified)	i	i	i	i	i	i
Cc1ccc(S(=O)(=O)Nc2ccc3c(c2)CCCN3C(=O)c2cccs2)cc1C	21µM	nt	?	nt	16µM	i
Nc1c(C(=O)c2ccc(Cl)cc2)sc2c1c(=O)[nH]c(=O)n2-c1ccccc1	i	i	i	i	i	i
CCOC(=O)c1c(NC(NC(C)=O)C(Cl)(Cl)Cl)sc2c1CCCC2 (stereo unspecified)	16.4µM	i	?	i	?	i
CC(C)C(=O)N(Cc1ccc(F)cc1)Cc1nc2ccccc2c(=O)[nH]1	?	i	i	i	?	20µM
COc1cc(/C=N/NC(=O)C23CC4CC(CC(C4)C2)C3)cc(Br)c1O	i	i	i	i	i	i
Cc1c([N+](=O)[O-])c(C(=O)NC2CCCC2)nn1C	i	i	i	i	i	i
COc1ccc(S(=O)(=O)NCC(=O)Nc2ccc(F)cc2)cc1	i	i	i	i	?	i
